Screening data (PubChem)
USP30 block: inhibitors of human USP30 deubiquitinase. inhibition, % at 25 µM. purified USP30, Ub-rhodamine cleavage fluorescence. actives 5.3% (n = 47,000)
USP17 inh: inhibitors of human USP17 deubiquitinase; Ubiquitin carboxyl-terminal hydrolase 17-like protein 5 (Homo sapiens), A8MUK1; purified USP17, Ub-rhodamine cleavage fluorescence, 3 h; actives 6.5% (n = 47,000); inhibition, % at 50 µM; AID 1645855, 2021
Target sequence (A8MUK1 whole entry, looked up): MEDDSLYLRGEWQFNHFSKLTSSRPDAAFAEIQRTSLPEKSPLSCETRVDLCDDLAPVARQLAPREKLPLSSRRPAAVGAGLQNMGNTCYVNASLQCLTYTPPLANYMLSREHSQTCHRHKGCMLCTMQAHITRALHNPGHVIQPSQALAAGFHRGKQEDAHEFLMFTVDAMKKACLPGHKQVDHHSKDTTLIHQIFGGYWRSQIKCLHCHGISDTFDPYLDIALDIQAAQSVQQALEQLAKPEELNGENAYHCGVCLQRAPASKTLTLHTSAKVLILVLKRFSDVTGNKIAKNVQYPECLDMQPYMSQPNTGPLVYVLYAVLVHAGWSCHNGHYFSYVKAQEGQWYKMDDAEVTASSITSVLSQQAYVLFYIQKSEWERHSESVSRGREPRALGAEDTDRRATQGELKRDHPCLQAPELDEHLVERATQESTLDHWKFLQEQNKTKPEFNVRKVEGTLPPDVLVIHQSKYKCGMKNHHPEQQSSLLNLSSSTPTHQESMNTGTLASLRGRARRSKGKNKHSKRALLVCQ
Large screens that a line does not name were inactive. Compounds with a hit are over-represented: about 9.6% of the library has one in this group of screens. Rule as the data show it: active = inhibition above about 30%; inactive = the rest.

Cc1ccccc1NC(=O)C(C)c1c(C)n[nH]c1C (stereo not drawn)	none
Cc1c(-c2nnc(-c3ccccn3)o2)nnn1-c1cccc(Cl)c1	USP30 block 69.5
CCn1cc(S(=O)(=O)NCc2ccccc2F)c2cccnc21	none
CCOc1ccc(NC(=O)Cn2c(=O)n(CCCCC(=O)NCCc3ccccc3)c(=O)c3ccccc32)cc1	none
O=C(Cc1ccc2c(c1)CCO2)Nc1ccc(-c2cn3ccsc3n2)cc1	USP17 inh 36
Cc1cc(C)c(NC(=O)Cn2c(SCc3cccc(F)c3)nc3cccnc32)c(C)c1	USP30 block 73.3, USP17 inh 63.9
CCOC(=O)C1CCN(C(=O)c2ccc(CNS(=O)(=O)c3ccc(Cl)cc3)cc2)CC1	USP30 block 31.5
Cc1ccc(C(=O)N2CCN(C3CCN(Cc4ccc5nonc5c4)CC3)C(=O)C2)s1	none
O=C(C1CCOC1)N1CCC2(CC1)CN(c1ncccn1)c1ccccc12 (stereo not drawn)	none
CCOc1ccc2c(c1)c(=O)c(C(=O)c1ccc(F)cc1)cn2CC(=O)Nc1ccccc1	none
Cc1ccc(-c2nc(SCC(=O)N3CCCC3)c3c(=O)n(C)c(=O)n(C)c3n2)cc1	USP30 block 39
CCn1c(SCC(=O)c2c(N)n(CC(C)C)c(=O)n(C)c2=O)nnc1-c1ccccc1	USP17 inh 58.5
COc1ccc(OC)c(N(C(=O)CCCC(=O)Nc2ccccn2)C(C(=O)NC2CCCCC2)c2ccc(F)cc2)c1 (stereo not drawn)	USP17 inh 35
O=c1oc2ccccc2c2nn(-c3ccccn3)cc12	USP17 inh 50.8
COc1cc(C2CC(=O)Nc3n[nH]c(-c4ccccc4)c32)cc(OC)c1OC (stereo not drawn)	none
Cc1cc(Nc2ccc(C(=O)NCc3ccco3)cc2)n2nc(-c3cccnc3)nc2n1	USP30 block 30, USP17 inh 75
O=C1C(O)=C(c2ccccc2)C2CCCN12 (stereo not drawn)	USP30 block 31.8
CSc1ccc(CN(C)c2nc3ccccc3nc2NS(=O)(=O)c2ccc3c(c2)OCCO3)cc1	none
CC(=O)c1ccc(N(C(=O)c2ccc(Cl)cc2)c2nc3ccccc3s2)cc1	none
CCc1nc2c(c(C(=O)NCCCn3cccn3)n1)OCCO2	none
O=C(Cc1ccc(F)cc1)N1CCC(n2c(=O)[nH]c3cncnc32)CC1	none
O=C(CSc1nccn1C1CCCCC1)Nc1ccc2c(c1)OCO2	none
CCCn1c(=O)c(C)nc2cc(-c3noc(C(C)Oc4ccccc4)n3)ccc21 (stereo not drawn)	none
O=C(NC1CCCc2ccccc21)c1cc(=O)[nH]c2ccccc12 (stereo not drawn)	USP17 inh 40.9
Cc1ccc(-c2c[n+](CC(=O)Nc3cccc4ccccc34)c3n2CCC3)cc1	USP30 block 34.0
O=C1NCCN1C1CCCN(Cc2ncc(-c3ccccc3)o2)C1 (stereo not drawn)	none
Cn1c(=O)n(CC(=O)OCc2ccccc2)c(=O)c2c1nc1oc(C(C)(C)C)cn12	none
CCOc1ccc(-n2nnnc2CNC(=O)NCc2ccccc2)cc1	none
CCN(CC)c1ccc2ccc(C(=O)N3CCCC3)cn12	none
Cc1nn(-c2ccc(F)cc2)c(C)c1S(=O)(=O)N1CCC(C)CC1	none
C/C=C1/CN2CCc3c([nH]c4ccccc34)[C@@H]2C[C@@H]1[C@H](Cc1c[n+]2c(c3[nH]c4ccccc4c13)C[C@@H]1C(C(=O)OC)=CO[C@@H](C)[C@H]1C2)C(=O)OC	none
CC1OC2CC(O)C1(O)C1=C2C(=O)c2c(O)c3c(c(O)c2C1=O)[C@H](C)O[C@H]1CC(=O)O[C@@H]31 (stereo partly drawn)	USP17 inh 55.9
Cc1cc(C(=O)NCC2CCCO2)n(-c2ccccc2)n1 (stereo not drawn)	none
Fc1cccc(Oc2cncc(C3CCCNC3)n2)c1 (stereo not drawn)	none
O=C1COc2ccccc2C/C=C/CC2(CCCN(CC(=O)N3CCOCC3)C2)CN1 (stereo not drawn)	none
COc1ccc(-c2nnn(CC(=O)Nc3ccccc3)n2)cc1	USP30 block 45.9, USP17 inh 48.8
COc1ccccc1CNC(=O)C1CCCN(c2nc3c(C)cc(C)cc3s2)C1 (stereo not drawn)	none
CC1CCCN(C(=O)C2CCN(c3cc(N4CCCCC4)ncn3)CC2)C1 (stereo not drawn)	none
CN(C(=O)CSc1nnc(-c2cc3ccccc3n2C)o1)c1ccccc1	USP30 block 52.1
Cc1cccc(C(=O)Nc2c(C)nc3ccccn3c2=O)c1	none
COc1ccc(-c2noc(CC(=O)Nc3ccccc3OC)n2)cc1	none
O=C(Nc1cccc(S(=O)(=O)NC2=NCCC2)c1)c1cc(-c2ccccc2)nc2ccccc12	none
O=C(c1ccccc1NS(=O)(=O)c1ccc(Cl)cc1)N1CCC(c2nc(-c3ccncc3)no2)CC1	none
Fc1ccc(CNc2cc(-n3ccnc3)ncn2)c(F)c1	none
CCCCOc1ccc(N(C(=O)CCCC(=O)Nc2ccccn2)C(C(=O)NC2CCCC2)c2ccc(F)cc2)cc1 (stereo not drawn)	none
c1ccc2c(N3CCCC3)nnc(-c3nc(C4CC4)no3)c2c1	none
O=C(NCc1cccc(NC(=O)C2CC2)c1)c1cn[nH]c1-c1ccc(F)cc1	none (no result: USP17 inh)
O=S(=O)(c1cccc(F)c1)N1CCn2cccc2C1c1ccc(F)cc1 (stereo not drawn)	none (no result: USP17 inh)
CN(C)C(CNC(=O)c1ccc2ccccc2n1)c1ccccc1 (stereo not drawn)	none
CC(=O)c1ccc(N2CCN(C(=O)Cc3c(C(=O)O)[nH]c4ccc(Cl)cc34)CC2)cc1	none
COc1ccc(S(=O)(=O)NCc2ccc3c(c2)cc(C)n3C)cc1	none
COc1ccc(C2(C(=O)N3CCC(Nc4nc(C)cc(=O)[nH]4)CC3)CC2)cc1	none
Cn1c(=O)c2c(SCC(=O)NCc3ccc4c(c3)OCO4)nc(-c3ccc([N+](=O)[O-])cc3)nc2n(C)c1=O	USP30 block 31
Cc1nn(-c2ccc(F)cc2)c(C)c1S(=O)(=O)N1CCN(c2ccccn2)CC1	USP30 block 37.5
Cc1ccccc1NC(=O)Nc1ccccc1OCc1cc(=O)n2ccccc2n1	USP30 block 42, USP17 inh 50
CCc1ccccc1NC(=O)Cn1cnc(-c2nc(C)cs2)c1	none
COC(=O)CCC(=O)N1CCC2(CN(Cc3ccc(-c4ccccc4)cc3)C2)C1	none
CC(=O)N1CCc2[nH]c3ccc(C(=O)NC4CCN(Cc5ccccc5)CC4)cc3c2C1	none
CC(NC(=O)c1ccc2c(=O)n3c(nc2c1)CCCCC3)c1ccccc1 (stereo not drawn)	none
COc1ccc(Cl)cc1NC(=O)c1cc(-c2ccccn2)n[nH]1	USP17 inh 61
Cc1cc(C)c2nc(N3CCCC(C(=O)NCc4cccc(F)c4)C3)sc2c1 (stereo not drawn)	USP30 block 37.1
N#Cc1cccc(NC(=O)/C=C/c2cccc3ccccc23)c1	USP17 inh 34.5
Cc1ccc(-c2onc(C)c2C)cc1S(=O)(=O)NCc1ccccc1	USP30 block 34.8
O=C(c1noc2ccc(S(=O)(=O)NC3CCCC3)cc12)N1CCCCC1	none
Cc1c(C)n2c(SCC(=O)Nc3cccc(Cl)c3)nnc2[nH]c1=O	none
O=C(NCCc1ccccc1F)c1cn2cc(Cl)ccc2n1	USP30 block 61.4
O=C1N[C@H]2OCC[C@H]2[C@H](C2CCN(C(=O)c3ccc(=O)[nH]c3)CC2)N1	none
COc1ccc(CCNC(=O)Cn2c(=O)c3sccc3n(Cc3cc(=O)n4ccccc4n3)c2=O)cc1OC	none
Cc1cccc(C)c1NC(=O)C1(N(Cc2ccco2)C(=O)c2ccccc2F)CCCCC1	USP30 block 36
CSc1cccc(NC(=O)CCc2nc3c(C)nn(-c4ccccc4)c3n(C)c2=O)c1	USP17 inh 42.7
COc1cccc(C(CNC(=O)c2cccc3ccccc23)N2CCOCC2)c1 (stereo not drawn)	none
O=C(c1cc(C2CC2)[nH]n1)N1CCCCC1	none
O=S(=O)(c1ccc2ccccc2c1)N1CCc2sccc2C1	none
